Laboratory results reported in the supplement of paper PMC6555819.

Legend:
Assay in all cases: PBM binding z-score (relative to random genomic background probes); higher = stronger binding; sequences stand for … in GC…GCGATTGACAGCGTAGAATGAAGG
[1] = test system: FXR:RXRa (NR concentration 270 nM, RXRa partner concentration 90 nM)
Procedure, shortened: (§1)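 For binding z-scores, the reference was random background probes on custom Agilent 4×180K protein-binding microarrays. These arrays were incubated 1 h with ligand-free nuclear receptor dimers in PBS pH 7.4, 2% milk, 0.02% Triton X-100, 1 mM DTT, 0.2 mg/mL BSA and 0.4 mg/ml salmon testes DNA. Fluorescence was scanned after antibody detection of each partner (one per run) and regression-normalized.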

[2] = test system: LXRa:RXRa (NR concentration 270 nM, RXRa partner concentration 90 nM)
Procedure, shortened: as §1

[3] = test system: LXRa homodimer (NR concentration 270 nM)
Procedure, shortened: as §1

[4] = test system: LXRb:RXRa (NR concentration 270 nM, RXRa partner concentration 90 nM)
Procedure, shortened: as §1

[5] = test system: LXRb homodimer (NR concentration 270 nM)
Procedure, shortened: as §1

[6] = test system: PPARa:RXRa (NR concentration 270 nM, RXRa partner concentration 90 nM)
Procedure, shortened: as §1

[7] = test system: PPARg:RXRa (NR concentration 180 nM, RXRa partner concentration 90 nM)
Procedure, shortened: as §1

[8] = test system: PPARg:RXRa 270nM:90nM, anti-RXR (NR concentration 270 nM, RXRa partner concentration 90 nM)
Procedure, shortened: as §1

[9] = test system: PPARg:RXRa 30nM:10nM, anti-RXR (NR concentration 30 nM, RXRa partner concentration 10 nM)
Procedure, shortened: as §1

[10] = test system: PPARg:RXRa 90nM:30nM, anti-RXR (NR concentration 90 nM, RXRa partner concentration 30 nM)
Procedure, shortened: as §1

Sequence	PBM binding z-score [1]	PBM binding z-score [2]	PBM binding z-score [3]	PBM binding z-score [4]	PBM binding z-score [5]	PBM binding z-score [6]	PBM binding z-score [7]	PBM binding z-score [8]	PBM binding z-score [9]	PBM binding z-score [10]
CAAACTAGGTCACGAAAGGTTAAAGTCGAATGAC	5.89	7.18	3.46	5.5	0.758	6.04	9.67	7.92	5.98	8.04
CAAACTAAGTCAAGAGGTCAAAGTCCGCTTCCCG	5.6	5.87	5.56	5.06	1.95	5.52	4.19	5.54	2.73	4.86
ATATGTAGGTGATCGGGTCATTCAGTTTGCGCAT	1.36	1.47	0.268	1.79	0.875	4.72	6.45	5.32	3.24	5.22
CGTACAAGGTCAGAGAGGTCAGTGAATGCCGAGT	6.42	5.64	3.38	4.41	0.711	5.09	4.76	4.98	1.97	3.42
CTCGAAAGGACGTGCTCAGGTGAGTATACCAAAC	0.0322	-0.223	-0.388	-0.196	-0.277	-0.124	0.136	-0.268	-0.294	-0.148
TCTAGCAGACCAGAGGGTCACTCAAGAGGTACGG	0.955	0.817	-0.662	1.1	-1.39	2.15	0.882	1.31	1.8	1.61
AGAACGAGGGAACGCTGAGTTGATAGCAGAGTAG	-0.288	-0.46	-0.611	-0.674	-0.803	-0.499	0.464	-0.265	-0.0206	-0.332
CGAACTAGGTCAGTACAGGACAGTGAAGGATGAT	1.58	1.83	-0.0342	0.493	-0.478	3	4.93	4.25	1.71	3.39
ACTAGCAGGCCAAGTTAGGGTCACTCAAACAAAG	1.87	1.73	-0.142	2.55	-0.86	3.36	0.753	1.38	-0.00931	1.07
CCTACTGGGCCATCAGGTCAATGATATCAACGTT	1.53	0.905	0.486	1.15	-0.402	2.54	2.79	3.37	0.642	2.76
CGTCCAAGCTCATAGGAGGTCAGTGAAGACAGAT	0.888	1.51	1.08	1.33	-0.0875	1.92	0.491	0.292	-0.158	0.173
CCGACTGAGGCATAAGGTTACCATAAGCCAGCCC	0.414	2.01	-0.182	1.05	-1.08	1.18	0.973	1.31	-0.0351	0.852
ACAGACAGGTGCTGAAGGTAACTCAGGCTATCAT	-0.388	-0.633	-0.46	-0.677	-0.731	-0.462	0.398	-0.189	-0.203	-0.342
GATACAGGGTCAAGGCGAGAGTACGCGTATTGAT	6.79	4.05	-0.0981	3.74	0.243	5.39	5.7	5.39	2.2	4.05
ACTAGTTGGTCAGCTGAGGTCACAGACAATTCGG	2.95	3.29	1.84	3.27	0.184	3.71	1.72	2.16	0.454	1.43
CCATACGGGTCAAGGTTATAGCACGGGTGGTACG	5.13	3.28	0.265	2.54	-0.237	4.84	4.87	4.32	1.07	3.23
TAGCCTAGCTCATTGGGCCAGTATAGTACGCATC	-0.7	-0.917	-0.393	-0.751	-0.9	-0.564	0.238	-0.576	-0.321	-0.323
TCTAGTTAGTCACGGAGGTCACACACGACGGGTA	3.07	3.04	2.41	3.3	0.442	3.76	2.22	3.13	3.48	3.22
TCGAGTAGGTTAGGGACATTCAGAATGGCGTCGA	0.438	-0.314	-0.491	-0.146	-0.828	0.561	0.371	0.659	1.18	0.799
TCGGACAGGTGAAGGTAACTCAGGTACGCAGTCG	0.451	1.52	0.174	0.636	-0.839	0.988	0.599	1.57	2.75	1.87
TCTAACAGGCCAGAGGGTCACTCAAGAGGTACGG	1.24	1.31	-0.315	1.47	-0.439	2.54	1.41	2.62	3.2	2.71
CCAGACAGGTGAGAAGGTAACTTAGCCTCGATTA	0.0387	0.133	-0.108	0.0826	-0.355	0.501	0.351	0.351	-0.0164	0.0696
ACTATTAGTTGAAACGAGGGCAACCGATAGGTTG	1.41	0.609	0.126	0.482	0.184	1.14	0.901	0.84	0.292	0.528
ATCGAAAGGTAGACGAGGTGAGTATACACCGTTT	0.276	-0.145	-0.253	-0.306	-0.37	0.231	0.859	0.249	0.55	0.0652

Sequence	PBM binding z-score [1]	PBM binding z-score [2]	PBM binding z-score [3]	PBM binding z-score [4]	PBM binding z-score [5]	PBM binding z-score [6]	PBM binding z-score [7]	PBM binding z-score [8]	PBM binding z-score [9]	PBM binding z-score [10]
GCAGACAGGTGAAACGCAGGTCACTCAGGGTGGC	1.55	2.05	0.579	1.27	-0.88	2.57	0.931	1.01	-0.357	0.0435
CAGTCTAGGTCAGGGCCAGTATAGGAGGAACGTT	1.52	1.1	-0.0547	0.856	-0.215	2.68	2.64	2.85	1	1.96
CGACCAAGGTCATAGGAGGTCAGTGAAGACAGAT	7.7	7.58	4.51	5.89	0.466	5.7	6.04	5.91	2.45	4.68
CCAGACAGGTGACAAGGTAACTCAGCCTCGATTA	0.0849	0.145	-0.212	-0.039	-0.466	0.6	0.825	0.508	-0.365	0.0365
CGTCCAAGGTCAATGCTAGGTCAGTGCAAGCATT	6.7	5.58	2.83	4.07	0.975	4.94	3.6	4.26	0.996	3.23
TCTTCTAGATCAACAGGAGGTTAAGAAAGATCGA	0.645	1.25	0.194	0.772	0.728	1.24	0.0258	1.94	3.46	2.67
TAGCCTAGGTCAGATCGGGCCAGTATGCGCTATA	2.71	1.19	-0.503	0.727	-0.424	1.73	0.328	0.593	-0.423	0.0994
AATACTGGGTCATCGTAGGCCAGAGTACGCACAG	3.75	4.06	1.07	2.04	0.0752	4.49	6.86	5.4	3.02	4.86
GCTGCTGGGTCAACTGATGGTCAGCTAAAGCTCG	3.55	2.07	-0.346	1.83	-0.326	3.89	2.34	2.93	0.519	1.99
CCGACTGGGGCAGAAACGTTACCATACCATCCGG	-0.564	-0.949	-0.452	-0.779	-0.864	-1	0.724	-0.373	-0.314	-0.369
CAGCCTAGGTCAGTGCCAGTATAGGAGGAACGTT	0.914	0.456	-0.00279	0.349	-0.648	1.17	0.469	0.475	-0.196	0.0661
ACTCGGAGGACAAAGGTCAGCGCTACGCCAGTGA	4.44	4.2	1.62	3.51	0.168	5.24	8.05	7.77	7.19	8.33
TCGAGCAGGTTAGTCGGGGCATTCAGCCAACATA	-0.0429	-0.284	-0.517	0.593	-0.865	0.572	-0.408	-0.00465	0.101	0.383
CGAACTAGGTCATTGACAGGACAGAGAATAGTAA	4.59	3.18	0.538	1.92	0.12	4.71	7.41	6.39	3.83	6.06
GTACCAAGGTGAATAGGTAGTTGATGAGTAGGCG	0.274	0.228	0.0287	0.0207	-0.534	0.934	0.795	0.782	0.189	0.453
AGAATGACGTTATTAAGATCAGGGAATTGCGGTC	-0.71	-0.589	-0.146	-0.6	-0.12	-0.251	0.405	0.0531	-0.0762	0.151
CCGACTGGGGCAGAAATGTTACCATACCATCCGG	-0.183	-0.371	-0.171	-0.528	-0.781	-0.385	0.729	-0.0813	-0.351	-0.433
ATCTCTAGGTAAGAGTCAGTTCAGTGAAGAACGC	0.322	0.41	0.44	0.262	0.685	0.413	0.239	1.03	0.45	0.958
CGTCCAAGGTCAGAGAGGTCAGGGAATGCCGAGT	6.63	5.17	3.24	4.51	0.359	5	4.38	4.53	1.42	3.6
GCTAGCAGGCCGTTTGGGTCACTCAATGACGGGC	0.0511	-0.392	-0.828	-0.0413	-1.11	0.602	-0.107	-0.514	-0.56	-0.437
CCTTACGGGTCAAGGTTATTGCACGGGTGGTACG	5.1	3.67	0.262	2.96	0.000433	4.77	4.52	4.63	2.03	3.46
AGTCAAAGTTCAGGAGGAGGTAACGTAAAGCACG	4.22	3.87	1.6	2.24	0.773	3.67	5.03	5.22	2.38	3.98
CCTGCTAGGGCATGGTCAGCTAATCTACAGTATG	-0.287	-0.381	-0.466	-0.695	-1.06	-0.338	0.0735	-0.381	-0.463	-0.375
TGAATGTGGTTATAAGATCAGGGAACGTTGCAAA	0.123	0.222	0.268	0.397	0.612	0.12	0.237	0.617	0.803	1.15
